Results on 40 molecules are retold here after PubChem BioAssay (NCI).

About 83,000 compounds went through this panel and 20% of them were active in at least one assay; those are over-represented in the sample as a whole.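 Single-dose data. Exposure time 48 hours. Values below 10 considered active.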 Values without a mark were called inactive. Activity calls are given as the source filed them.

For this test, the system named is HCT-15 colon. As to the kind of experiment: NCI-60 one-dose screen, 48 h (100 = growth as untreated, 0 = no growth, -100 = all killed). The conditions noted are these: 10 µM. On the procedure:
Growth inhibition of the HCT-15 human tumor cell line is measured as a screen for anti-cancer activity. Cells are grown in 96 well plates and exposed to the test compound for 48 hours. Compounds are tested at a single concentration, which is 10^-5 M for most compounds. The reported endpoint is percent growth (GI% or GIPRCNT), where numbers from 0 - 100% represent growth inhibition, and numbers from -100% - 0 represent cell death. For example, a value of 40 represents 60% growth inhibition. A value of 0 means no net growth occurred over the course of the experiment. A value of -40 indicates 40% of cells at the beginning of the experiment died by the end of the experiment. A value of -100 means all cells are dead at the end of the experiment.
NCI-60 Human Tumor Cell Lines Screen was performed using the standard one-dose NCI protocol, which is described in more detail at https://dtp.cancer.gov/discovery_development/nci-60/default.htm.
Compounds with GIPRCNT values below 10 were considered active. Activity score was based on GIPRCNT using the following formula: […]
Score is 0 for GIPRCNT values of 100 or above, 50 for GIPRCNT values of 0, and 100 for GIPRCNT values of -100.
As to `CCCCSc1nc(Nc2ccc(/C(C)=N/NC(N)=S)cc2)c(C#N)c(-c2ccc(OC)cc2)n1`, the growth was 75.9%.

`Cc1cc(=O)oc2cc(OCCCCOc3ccc(/C=C/C(=O)Nc4ccc(F)c(Cl)c4)cc3)ccc12`: the growth is 97%.

For `COC(=O)C[C@](O)(CCCC(C)(C)O)C(=O)O[C@H]1C(OC)=C[C@@]23CCC(=O)N2CCc2cc4c(cc2[C@@H]13)OCO4`, the growth was 97.8%.

Consider `COc1cc2c(cc1OC)CN(CCCCOc1cc(O)c3c(=O)cc(-c4ccccc4)oc3c1)CC2`, for which the growth is 21.4%.

Turning to `Cc1ccc(C(C)C)cc1NC(=O)c1ccccc1N(C)C`, the growth is 76.6%.

Turning to `O=C1CCC(N2Cc3cc(CC(=O)Nc4ccc(N5CCCCC5)cc4)ccc3C2=O)C(=O)N1` (stereo not given), the growth was 7.29% (active).

With `O=C(CNc1nc(-c2ccccc2)cs1)Nc1cccc(Cl)c1`, the growth was 5.51% (active).

As to `C=C1CCC2C3(C)COC(c4cccc(F)c4)OC3CCC2(C)C1CC(O)C1=CCOC1=O` (stereo not given), the growth is 8.31% (active).

For `Clc1ccc2c(N/N=C/c3c[nH]c4ccc(Br)cc34)ccnc2c1`, the growth was -80.3% (active).

Take `CC(=O)Nc1ccc(-n2cnc3cc(-c4ccc(O)cc4)ccc32)cc1F`: the growth was 5.21% (active).

On to `CN1C(=O)N(C)C2SC(N/N=C/c3ccccc3)=NC21` (stereo not given), for which the growth was 30.1%.

Take `COc1cc2c3c(n(CCCN4CCOCC4)c(=O)c2cc1OC)-c1nc2c(cc1C3=O)OCO2`: the growth is 41.5%.

For the molecule `Cc1noc2c(Cc3ccc([N+](=O)[O-])cc3)nn(CC(=O)N/N=C/c3ccc(Br)cc3)c(=O)c12`, the growth is 94.8%.

With `COc1ccc(CN2[C@H](C(=O)NCCCCCCC(=O)NO)Cc3c([nH]c4ccccc34)[C@H]2C2CC2)cc1`, the growth is 8.85% (active).

As to `COc1ccc2ncc(C#Cc3cncc(C(=O)Nc4ccc(CN5CCN(C)CC5)c(C(F)(F)F)c4)c3)n2n1`, the growth is -91.3% (active).

In the case of `C/C(=N\NC(N)=S)c1ccc(Nc2nc(SC(C)C)nc(-c3ccccc3)c2C#N)cc1`, the growth was 77.1%.

On to `O=C(Nc1nc2ccc([N+](=O)[O-])cc2s1)Nc1cc(Cl)ccc1I`, for which the growth was -58.2% (active).

Consider `O=C(CNc1nc(-c2ccccc2)cs1)Nc1ccc([N+](=O)[O-])cc1Cl`, for which the growth was 1.43% (active).

Take `CC1(c2ccccc2)NC(=O)N(CC(=O)Nc2ccc(C(=O)/C=C/c3ccc(Cl)cc3)cc2)C1=O` (stereo not given): the growth is -61.4% (active).

With `O=C(CSc1ccc(-c2ccc(Cl)cc2)nn1)Nc1ccc(Cl)c(C(F)(F)F)c1`, the growth was 25.9%.

Turning to `O=C(CSc1nnc(-c2ccc3nc(-c4ccc(Cl)cc4)[nH]c3c2)o1)Nc1ccc(Cl)cc1`, the growth was -84% (active).

With `Brc1ccc(N/N=C/c2c[nH]c3ccccc23)nc1`, the growth is 8.57% (active).

In the case of `CN1CCN(c2ccc(Nc3nc(NCCCNC(=O)c4ccc(Cl)cc4)c4sccc4n3)cc2)CC1`, the growth is 26.8%.

On to `CCOc1ccc(/C=N/NC(=O)Cn2nc(Cc3ccc([N+](=O)[O-])cc3)c3onc(C)c3c2=O)cc1`, for which the growth is 33.7%.

In the case of `O=C(CSc1nnc(-c2c[nH]c3ccccc23)n1-c1ccccc1)c1ccc(Br)cc1`, the growth is 44%.

As to `CCOC(=O)C1=C(N)N(c2ccc(C)cc2)C2=C(C(=O)CC(C)(C)C2)C1c1ccccc1OC` (stereo not given), the growth is 98.4%.

In the case of `O=[N+]([O-])c1ccc(-c2nc(-c3ccccc3)c(-c3ccccc3)n2-c2ccc(S(=O)(=O)Nc3ncccn3)cc2)cc1`, the growth is 23.8%.

For the molecule `CC(=O)Nc1nc(-c2ccc(N3CCN(C)CC3)c(NS(=O)(=O)c3ccc(C(F)(F)F)cc3)c2)cs1`, the growth was -67.7% (active).

Regarding `COC1CC(Cn2cc(COc3ccc4ccc(=O)oc4c3)nn2)C(OCc2ccccc2)C(OCc2ccccc2)C1OCc1ccccc1` (stereo not given), the growth is 88.9%.

For the molecule `O=C(c1ccc(Cl)cc1)C1[C@H](c2ccccc2Br)[C@@H](c2ccccc2)NC12C(=O)Nc1ccc(Cl)cc12` (stereo not given in full), the growth is 8.84% (active).

On to `O=C(Nc1cccc(-c2cn(-c3ccc4oc(=O)ccc4c3)nn2)c1)Nc1cc(C(F)(F)F)cc(C(F)(F)F)c1`, for which the growth is 19%.

On to `Cc1nn(-c2ccccc2)c2ncn(CC(=O)N/N=C/c3c[nH]c4ccccc34)c(=O)c12`, for which the growth is 89.2%.

As for `O=C(c1ccccc1)n1ccc(-c2cc3cc(Br)ccc3oc2=O)n1`, the growth is 22.8%.

Turning to `Clc1ccc(/C=N/Nc2ncnc3sc4c(c23)CCN(Cc2ccccc2)C4)cc1`, the growth was -25.1% (active).

For the molecule `O=C(COc1ccc(NC(=O)Nc2ccc(Cl)cc2)cc1)N=Nc1c(O)[nH]c2ccc([N+](=O)[O-])cc12`, the growth is 94.1%.

On to `CC(=O)Nc1ccc(-c2cn(-c3cccc(C(=O)Nc4cc(C(F)(F)F)cc(C(F)(F)F)c4)c3)nn2)cn1`, for which the growth is -40.5% (active).

In the case of `C=C[C@H]1[C@H](O[C@@H]2OC(CO)[C@@H](O)[C@H](O)C2OC(=O)c2c(O)cc(O)cc2-c2cccc(O)c2)OC=C2C(=O)OCC[C@H]21` (stereo not given in full), the growth is 93.7%.

Consider `O=C(c1ccc(Cl)cc1)C1[C@H](c2ccc(Br)cc2)[C@@H](c2ccccc2)NC12C(=O)Nc1ccc(Br)cc12` (stereo not given in full), for which the growth was -91.6% (active).

For the molecule `N#Cc1c(NC(=O)c2cccc(C(F)(F)F)c2)sc2c1CCC(O)=C2`, the growth was 20.6%.

In the case of `O=c1nc(-c2ccccc2)cc(-c2cc3ccccc3nc2Cl)[nH]1`, the growth is -64.1% (active).
